# In PubChem BioAssay (NCI):
# Compounds without any hit were thinned out: in the full panel of roughly 83,000, 20% have a hit.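 Cells were grown in 96-well plates and exposed to the test compound at a single concentration for 48 hours; results are reported as percent growth, with values below 10 considered active.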 Values without a mark were called inactive. The source made the active and inactive calls.
# Tests used:
# Experiment in all cases: NCI-60 one-dose screen, 48 h (100 = growth as untreated, 0 = no growth, -100 = all killed)
# Details in all cases: 10 µM unless noted
# SR leukemia = system: SR leukemia
# RPMI-8226 leukemia = system: RPMI-8226 leukemia
# OVCAR-8 ovarian = system: OVCAR-8 ovarian
# OVCAR-5 ovarian = system: OVCAR-5 ovarian
# OVCAR-4 ovarian = system: OVCAR-4 ovarian
# SK-OV-3 ovarian = system: SK-OV-3 ovarian
# IGROV1 ovarian = system: IGROV1 ovarian
# OVCAR-3 ovarian = system: OVCAR-3 ovarian
# HS 578T breast = system: HS 578T breast
# NCI/ADR-RES ovarian = system: NCI/ADR-RES ovarian
SMILES,growth (SR leukemia),growth (RPMI-8226 leukemia),growth (OVCAR-8 ovarian),growth (OVCAR-5 ovarian),growth (OVCAR-4 ovarian),growth (SK-OV-3 ovarian),growth (IGROV1 ovarian),growth (OVCAR-3 ovarian),growth (HS 578T breast),growth (NCI/ADR-RES ovarian)
CC(=O)OCCc1ccccc1,85.3%,93.5%,98.7%,91.2%,106%,102%,101%,137%,104%,86.3%
O=C(Oc1ccc([N+](=O)[O-])cc1)c1ccc(CBr)cc1,74.7%,81.6%,96.2%,103%,111%,147%,90.7%,114%,96.7%,99.3%
Cc1cc(C(c2ccccc2)c2ccccc2)ccc1NS(=O)(=O)c1ccccc1,74.7%,71%,101%,114%,98.5%,109%,123%,108%,89.8%,82.8%
N#Cc1c(N)n2c(nc1=Nc1ccc([N+](=O)[O-])cc1)sc1cc(Cl)ccc12,34.7%,49.7%,94.5%,101%,86.1%,76.4%,82.3%,108%,79%,95.2%
COc1ccc(NC(=O)C(=O)c2c[nH]c3ccc(F)cc23)cc1,81.4%,92.7%,99%,106%,102%,89.4%,118%,99.8%,104%,96.2%
OC(CBr)c1ccnc2ccccc12 (centres undefined),98.7%,87.4%,98.2%,106%,110%,105%,102%,–,99.6%,101%
C[C@@H]1C(=O)N(C[C@H](Cc2ccccc2)N(Cc2ccccc2)Cc2ccccc2)[C@]1(Cc1ccccc1)C(=O)OC(C)(C)C,56.2%,36.8%,66.7%,109%,28.8%,73.1%,77.5%,54.5%,73%,69%
CCN(CC)S(=O)(=O)c1ccc(O)c(NC(=O)c2[nH]c(C)c(C(C)=O)c2CCc2ccc(Cl)cc2)c1,32.5%,28.3%,37.5%,92.7%,15.2%,37.8%,45.5%,24.1%,49.9%,50.5%
COc1cc(C2CC(=O)Nc3n[nH]c(-c4ccccc4)c32)cc(OC)c1OC (centres undefined),31.8%,90.6%,80.1%,91.3%,88.4%,85.5%,71.4%,36%,74.8%,104%
N[C@H]1CCC[C@@H]1NCCCCN1C(=O)c2cccc3cccc(c23)C1=O,20%,75.1%,39.9%,74%,36%,95.2%,39.3%,61.3%,68.2%,79.1%
N#Cc1c(-c2ccc(C(F)(F)F)cc2)cc(N2CC(O)C2)n2c1nc1ccccc12,73.5%,78.8%,19.4%,77.5%,-29.8% (active),18.8%,–,48.4%,17.8%,38.3%
Cc1nc(Nc2ccc(NC(=S)Nc3ccccc3)cc2)nc2nc(Nc3cccc(Cl)c3)[nH]c(=O)c12,62.7%,57.2%,97.2%,101%,102%,95.7%,–,139%,67.1%,110%
O=C1CC(c2ccc3c(c2)OCO3)Nc2cc3c(cc21)OCO3 (centres undefined),7.67% (active),16.5%,12.7%,44.7%,49.9%,–,50.4%,-5.26% (active),19.5%,13.5%
CC(C)CCC[C@@H](C)[C@H]1CCC2C3=CCn4c(=O)ccc(=O)n4C3CC[C@@]21C (some centres undefined),-34.6% (active),-41.5% (active),-39.7% (active),-84.3% (active),-32.4% (active),-100% (active),-82.4% (active),–,-12.2% (active),-28.7% (active)
C=CCOc1cccc(/C=C2\SC(=Nc3ccc(O)cc3)NC2=O)c1,17.1%,-14.4% (active),27.4%,27.9%,32%,–,20.3%,6.17% (active),18%,7.2% (active)
C(=C\c1nc2ccccc2[nH]1)/c1nc2ccccc2[nH]1,93.3%,89.9%,97.6%,111%,97.1%,98.4%,–,–,100%,94.3%
O=C(NCc1cn(Cc2cccc(Oc3ccccc3)c2)nn1)c1cccnc1NCc1ccc(Cl)cc1,19.3%,-9.55% (active),32.6%,51.5%,43.8%,21.4%,–,2.33% (active),23.8%,0.306% (active)
CCN(CC)CCOC(=O)N1c2ccccc2Sc2ccccc21,98.6%,85.6%,101%,101%,101%,98%,94.1%,–,91.7%,96.1%
Fc1ccc(Nc2nc(Nc3ccc(-c4nc5ccccc5[nH]4)cc3)c3cn[nH]c3n2)cc1,-21.1% (active),1.66% (active),56.8%,106%,81.8%,90.3%,81.6%,–,93.5%,67.5%
O=c1[nH]nc(-c2ccc(Cl)cc2)cc1Cc1ccccc1,62.5%,41.1%,83%,94.1%,95.1%,99.1%,40.9%,–,103%,98.4%
COc1cc2oc(-c3cccc(C(=O)Nc4ccc(C#N)cc4)c3)cc(=O)c2c(O)c1OC,62.2%,51.3%,29.1%,66.5%,11.7%,–,84.6%,51.3%,83.4%,51.2%
CCCCN1CCN(c2ccc3nc(-c4ccc5nc(-c6cc(OC)c(OC)c(OC)c6)[nH]c5c4)[nH]c3c2)CC1,10.7%,55.9%,56.2%,117%,84.4%,–,94.2%,67%,45%,102%
Cc1cc2c(F)c(Oc3ncnc(Nc4ccc(N5C[C@@H](C)N[C@@H](C)C5)cc4)c3C#N)cc(F)c2[nH]1,-26.4% (active),2.98% (active),25.6%,103%,16.2%,92.8%,73%,–,64%,50.6%
CCCCNC(=O)c1cc(NCc2cc(O)ccc2O)ccc1O,41.1%,19.3%,87.6%,107%,90.8%,85.8%,–,54.2%,88%,95%
Oc1[nH]c2ccccc2c1/C=c1/cc2c(c(-c3ccc(F)cc3)n1)=Nc1ccccc1-2,10%,-40.5% (active),-19.6% (active),0.0696% (active),-65.1% (active),-7.93% (active),–,-77% (active),-7.82% (active),-18.7% (active)
CCCN1CCN(c2ccc3nc(-c4ccc5nc(-c6cc(OC)c(OC)c(OC)c6)[nH]c5c4)[nH]c3c2)CC1,34.6%,95.3%,75.5%,116%,89.9%,–,101%,76.9%,54.1%,100%
COc1ccc(/C(C)=C(\c2ccc(Cl)cc2)c2ccc(OCCN(C)C)cc2)cc1F,-32% (active),-29.2% (active),65.5%,78%,56.1%,92.9%,47.6%,–,64.3%,78.9%
O=C(/C=C/C12c3ccccc3C(c3ccccc31)C1C(=O)NC(=O)C12)c1ccccc1 (centres undefined),20.9%,5.51% (active),27.3%,26.4%,39.4%,–,19.8%,2.7% (active),14.4%,5.9% (active)
COc1cc(NC(=O)c2cccc(-c3cc(=O)c4c(OC)c(OC)c(OC)cc4o3)c2)cc(OC)c1OC,29.8%,0.302% (active),30.9%,86%,74.8%,–,51.8%,40.8%,9.2% (active),51.1%
